Results: PubChem BioAssay (EPA / NIEHS)
Inconclusive results are not listed. Calls of active or inactive are those of the source. How the source made its calls, unless noted: active means hit-call score of the fitted dose curve at least 0.9, where 1 is the maximum; inconclusive means response in the unintended direction; inactive means score below 0.9.

What was measured:
[1] = TOX21_p53_BLA_p2_viability: Viability Assessment in the Tox21 HCT-116 p53 Agonism Beta-lactamase Assay, Phase 2 (AID 2283591);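 further: compound exposure lasted 16 h at 37 °C; actives lower the ATP signal meaning cytotoxicity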
Summary of the method: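 Cytotoxicity readout: CellTiter-Glo ATP luminescence, 30 min at room temperature, after the beta-lactamase read. Cells were HCT116 exposed 16 h at 37C to compounds pin-transferred at 217-fold dilution from DMSO stocks.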

[2] = TOX21_p53_BLA_p3_viability: Viability Assessment in the Tox21 HCT-116 p53 Agonism Beta-lactamase Assay, Phase 3 (AID 2283593);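 further: cells exposed to compound for 16 h before reading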
Summary of the method: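 Cellular ATP was quantified by CellTiter-Glo luminescence, read after 30 min at room temperature. Beforehand, HCT116 cells (4000/well) received compound 5 h post-seeding, 217-fold diluted from DMSO, then incubated 16 h at 37C.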

[3] = target: Cellular tumor antigen p53 (Homo sapiens) (UniProt P04637); test: TOX21_p53_BLA_p5_ratio: Tox21 HCT-116 p53 Agonism Beta-lactamase Assay, Ratio, Phase 5 (AID 2283599)
Cellular tumor antigen p53 (Homo sapiens), sequence (P04637 whole entry, looked up): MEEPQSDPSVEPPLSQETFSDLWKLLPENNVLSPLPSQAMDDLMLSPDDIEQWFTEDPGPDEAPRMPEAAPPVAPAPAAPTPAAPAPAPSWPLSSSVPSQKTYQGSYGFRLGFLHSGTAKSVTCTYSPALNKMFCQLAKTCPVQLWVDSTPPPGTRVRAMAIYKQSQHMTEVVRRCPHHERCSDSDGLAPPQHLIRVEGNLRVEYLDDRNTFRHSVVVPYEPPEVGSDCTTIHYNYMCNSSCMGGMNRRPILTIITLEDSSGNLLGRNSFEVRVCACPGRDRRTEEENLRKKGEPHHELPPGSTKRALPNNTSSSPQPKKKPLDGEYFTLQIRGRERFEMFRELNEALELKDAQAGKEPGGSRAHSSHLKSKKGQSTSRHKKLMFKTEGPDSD
Summary of the method: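 Beta-lactamase reporter ratio (blue 460 nm over green 530 nm, 405 nm excitation) after 2 h CCF4-AM loading, in HCT-116 cells exposed 16 h at 37 C to compounds pinned at 217-fold dilution. Increases relative to DMSO baseline scored.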

[4] = TOX21_p53_BLA_p5_viability: Viability Assessment in the Tox21 HCT-116 p53 Agonism Beta-lactamase Assay, Phase 5 (AID 2283600)
Summary of the method: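 Cells were plated at 4000/well, rested 5 h at 37C, then given compounds in DMSO (217-fold dilution) for 16 h at 37C, 5% CO2. Following the CCF4-AM beta-lactamase read, CellTiter-Glo was added and luminescence was read after 30 min at room temperature.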

[5] = target: Cellular tumor antigen p53 (Homo sapiens) (UniProt P04637); test: TOX21_p53_BLA_p4_ratio: Tox21 HCT-116 p53 Agonism Beta-lactamase Assay, Ratio, Phase 4 (AID 2283601)
Summary of the method: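 Signal is the blue/green (460nm/530nm) ratio of cleaved versus uncleaved CCF4-AM substrate, read after 2 h substrate loading. Cells were HCT116 carrying the p53-responsive beta-lactamase reporter, dosed 16 h at 37C, 5% CO2; CellTiter-Glo measured in parallel.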

[6] = TOX21_p53_BLA_p4_viability: Viability Assessment in the Tox21 HCT-116 p53 Agonism Beta-lactamase Assay, Phase 4 (AID 2283597);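 further: hits lower the luminescence signal meaning cytotoxicity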
Summary of the method: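 HCT116 p53-bla cells (4000/well) rested 5 h at 37C, then received compounds in DMSO (217-fold dilution) for 16 h at 37C, 5% CO2. CellTiter-Glo was added after the CCF4-AM read, and luminescence was read after 30 min at room temperature.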

[7] = system: Brachyury (BRA) Protein Expression, Deisenroth Lab, TBXT (gene 6862); test: CCTE_Deisenroth_DEVTOX-GLR_legacy_Bra: (Legacy) CCTE's DevTox GLR-Endo Assay Evaluation of Brachyury (BRA) Protein Expression, Deisenroth Lab (AID 2284329; active means hit-call score of the fitted dose curve at least 0.9, where 1 is the maximum; inactive means score below 0.9)
Summary of the method: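 Human pluripotent RUES2-GLR line was exposed twice during 48 h differentiation to a 10-point series, 1 nM - 200 uM. Fraction of Bra-positive cells was scored by imaging against pluripotent baseline and fitted after 0.2% DMSO subtraction.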

[8] = CCTE_Deisenroth_DEVTOX-GLR_legacy_CellCount: (Legacy) Viability Assessment in CCTE's DevTox GLR-Endo Assay, Deisenroth Lab (AID 2284331; active means hit-call score of the fitted dose curve at least 0.9, where 1 is the maximum; inactive means score below 0.9); conditions: actives raise or lower the signal
Summary of the method: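 Viability is taken from imaged nuclei counts in fixed RUES2-GLR cultures after 48 h of differentiation under two 24 h-spaced chemical exposures, 10 concentrations from 1 nM to 200 uM, gain or loss versus DMSO baseline.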

[9] = system: SRY-box transcription factor 2 (SOX2) Protein Expression, Deisenroth Lab, SOX2 (gene 6657); test: CCTE_Deisenroth_DEVTOX-GLR_legacy_Sox2: (Legacy) CCTE's DevTox GLR-Endo Assay Evaluation of SRY-box transcription factor 2 (SOX2) Protein Expression, Deisenroth Lab (AID 2284346; active means hit-call score of the fitted dose curve at least 0.9, where 1 is the maximum; inactive means score below 0.9)
Summary of the method: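 hPSC RUES2-GLR, 384-well; 24 h seed → 48 h endoderm differentiation, 2 doses q24h, 1 nM–200 uM. Fix, nuclear dye, 5 fields/well. Sox2+ cells/cell count; cell positive if >5x BMAD over endoderm ctrl; gain direction vs DMSO.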

[10] = system: SRY-box transcription factor 2 (SOX2) Protein Expression, Deisenroth Lab, SOX2 (gene 6657); test: CCTE_Deisenroth_DEVTOX-GLR_Endo_SOX2: CCTE's DevTox GLR-Endo Assay Evaluation of SRY-box transcription factor 2 (SOX2) Protein Expression, Deisenroth Lab (AID 2284412)
Summary of the method: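 RUES2-GLR human pluripotent cells were seeded 24 h, then differentiated 48 h with two chemical exposures 24 h apart. Cells were fixed, nuclei stained and imaged by high-content microscopy. Endpoint is %SOX2+ cells over cell count, minus 0.2% DMSO control; 10-point series 1 nM–200 uM.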

[11] = system: SRY-box transcription factor 17 (SOX17) Protein Expression, Deisenroth Lab, SOX17 (gene 64321); test: CCTE_Deisenroth_DEVTOX-GLR_Endo_SOX17: CCTE's DevTox GLR-Endo Assay Evaluation of SRY-box transcription factor 17 (SOX17) Protein Expression, Deisenroth Lab (AID 2284413; active means hit-call score of the fitted dose curve at least 0.9, where 1 is the maximum; inactive means score below 0.9)
Summary of the method: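 Seed RUES2-GLR cells 24 h; start endoderm differentiation; dose at 0 and 24 h (1 nM - 200 uM, 10 points); fix at 48 h, stain nuclei, image 5 fields/well; compute SOX17+/total cells vs 0.2% DMSO.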

[12] = system: Brachyury (BRA) Protein Expression, TBXT (gene 6862); test: CCTE_Deisenroth_DEVTOX-GLR_Endo_BRA: CCTE's DevTox GLR-Endo Assay Evaluation of Brachyury (BRA) Protein Expression, Deisenroth Lab (AID 2284417; active means hit-call score of the fitted dose curve at least 0.9, where 1 is the maximum; inactive means score below 0.9)
Summary of the method: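 Read-out: BRA+ cell count divided by total cell count by high-content imaging (5 fields per well), expressed relative to 0.2% DMSO solvent control. RUES2-GLR cells dosed twice over a 48 h differentiation; concentrations 1 nM - 200 uM.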

[13] = system: SRY-box transcription factor 2 (SOX2) Protein Expression, Deisenroth Lab, SOX2 (gene 6657); test: CCTE_Deisenroth_DEVTOX-GLR_Pluri_SOX2: CCTE's DevTox GLR-Pluri Assay Evaluation of SRY-box transcription factor 2 (SOX2) Protein Expression, Deisenroth Lab (AID 2284428; active means hit-call score of the fitted dose curve at least 0.9, where 1 is the maximum; inactive means score below 0.9)
Summary of the method: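 Human pluripotent RUES2-GLR cells were seeded 24 h, then differentiated 48 h in defined media with two chemical doses at 24-h intervals (10-point, 1 nM–200 uM). Nuclear-stained cells were imaged; SOX2+ cells/cell count gave percent change versus 0.2% DMSO control.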

[14] = CCTE_Deisenroth_DEVTOX-GLR_Pluri_CellCount: Viability Assessment in CCTE's DevTox GLR-Pluri Assay Evaluation of Total Cell Counts, Deisenroth Lab (AID 2284430; active means hit-call score of the fitted dose curve at least 0.9, where 1 is the maximum; inactive means score below 0.9)
Summary of the method: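 RUES2-GLR human pluripotent cells, seeded 24 h, then differentiated 48 h with two chemical exposures 24 h apart; 10-point series 1 nM - 200 uM. Fixed, nuclear-stained, imaged (5 fields/well); nuclei count as % change vs 0.2% DMSO.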

[15] = target: PGR (gene 5241) (UniProt P06401); test: TOX21_PR_BLA_Followup_Antagonist_ratio: Tox21 HEK293 Progesterone Receptor (PR) Antagonism Beta-lactamase Follow-Up Assay, Ratio (AID 2283934);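 further: PR-UAS-bla HEK293T cells stimulated with 1 nM R5020 agonist for 16 hr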
PGR (gene 5241), sequence (P06401 whole entry, looked up): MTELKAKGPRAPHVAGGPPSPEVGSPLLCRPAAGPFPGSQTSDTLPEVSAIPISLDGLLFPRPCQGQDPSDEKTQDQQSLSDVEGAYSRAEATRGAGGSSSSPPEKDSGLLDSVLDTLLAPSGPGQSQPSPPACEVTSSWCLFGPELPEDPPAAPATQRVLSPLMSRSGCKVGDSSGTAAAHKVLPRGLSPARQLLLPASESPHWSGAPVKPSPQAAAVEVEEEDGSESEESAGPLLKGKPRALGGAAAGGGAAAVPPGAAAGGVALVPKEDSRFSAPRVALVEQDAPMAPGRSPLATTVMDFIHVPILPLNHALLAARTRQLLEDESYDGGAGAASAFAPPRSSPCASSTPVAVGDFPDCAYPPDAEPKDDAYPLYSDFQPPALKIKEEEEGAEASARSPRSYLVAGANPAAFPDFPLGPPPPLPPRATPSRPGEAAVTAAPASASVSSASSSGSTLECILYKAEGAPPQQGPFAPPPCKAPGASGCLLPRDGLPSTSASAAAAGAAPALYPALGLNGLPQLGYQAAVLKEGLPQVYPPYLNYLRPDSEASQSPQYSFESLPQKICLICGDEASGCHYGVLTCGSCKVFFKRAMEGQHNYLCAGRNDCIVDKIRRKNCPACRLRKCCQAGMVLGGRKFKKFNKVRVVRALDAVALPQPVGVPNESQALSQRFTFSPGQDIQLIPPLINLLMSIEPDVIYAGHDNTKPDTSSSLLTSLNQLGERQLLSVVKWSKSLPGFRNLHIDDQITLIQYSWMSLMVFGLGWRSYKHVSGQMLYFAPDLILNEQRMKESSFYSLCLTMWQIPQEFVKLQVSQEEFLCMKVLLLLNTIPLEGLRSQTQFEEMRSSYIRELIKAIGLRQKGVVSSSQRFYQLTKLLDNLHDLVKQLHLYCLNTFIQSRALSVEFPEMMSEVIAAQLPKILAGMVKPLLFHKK
Summary of the method: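 Antagonist mode used 1 nM R5020 (final) as agonist on a beta-lactamase reporter line in HEK293T cells. Activity was taken from the substrate cleavage ratio after 16 hr exposure.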

[16] = TOX21_PR_BLA_Followup_Agonist_viability: Viability Assessment in the Tox21 HEK293 Progesterone Receptor (PR) Agonism Beta-lactamase Follow-Up Assay (AID 2283935);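 further: signal loss means lower viability so actives are cytotoxic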
Summary of the method: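 Multiplexed viability counter-screen: ATP-coupled luciferase signal measured after 30 min at room temperature, following 16 hr compound treatment of PR-UAS-bla HEK293T cells grown in charcoal-stripped serum.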

[17] = target: PGR (gene 5241) (UniProt P06401); test: TOX21_PR_LUC_Followup_Antagonist: Tox21 HEK293 Progesterone Receptor (PR) Antagonism Luciferase Follow-Up Assay (AID 2283938);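 further: curve fitted upward as signal gain over DMSO baseline despite antagonist label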
Summary of the method: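 HEK293-PR-A-luc cells were precultured 5 days in medium with 10% charcoal-stripped FBS, seeded 3,000/well, then exposed to compounds in DMSO for 16 h at 37C. Luciferase was read by ONE-Glo luminescence after 30 min at room temperature.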

[18] = TOX21_PR_LUC_Followup_Antagonist_viability: Viability Assessment in the Tox21 HEK293 Progesterone Receptor (PR) Antagonism Luciferase Follow-Up Assay (AID 2283940)
Summary of the method: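 Cellular ATP, measured with luciferase-coupled CellTiter-Glo, served as the viability endpoint after HEK293-PR-A-luc cells were exposed to test compounds for 16 h at 37C.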

[19] = TOX21_PR_LUC_Followup_Agonist_viability: Viability Assessment in the Tox21 HEK293 Progesterone Receptor (PR) Agonism Luciferase Follow-Up Assay (AID 2283941);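 further: loss of signal means cytotoxicity so actives lower viability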
Summary of the method: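 Luminescent ATP quantitation (CellTiter-Glo) serves as the read-out; a drop flags cytotoxic compounds. Cells are HEK293-PR-A-luc grown in 10% charcoal-stripped FBS, plated 3,000/well, and exposed to compound for 16 h.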

Measured: AC50

Cc1ccc(N(CCO)CCO)cc1
inactive: [1] | [2] | [3] | [4] | [5]

O=C(CCc1ccc(O)cc1)c1c(O)cc(O)cc1O
inactive: [1] | [2] | [4] | [5]

CC(=O)c1ccc(OCC(=O)N2CCCCC2)cc1
inactive: [1] | [2] | [3] | [4] | [5]

CCOC(=O)C1=C[C@@H](OC(CC)CC)[C@H](NC(C)=O)[C@@H](N)C1
inactive: [1] | [2] | [3] | [5]

CC(C)(CC(=O)O)C(=O)O
inactive: [1] | [2] | [3] | [4]

COc1ccc(C(=O)CCC(=O)O)c2ccccc12
inactive: [1] | [2] | [4]

Cc1ccc(/C(=C\CN2CCCC2)c2cccc(/C=C/C(=O)O)n2)cc1
inactive: [1] | [2] | [6] | [5]

CCC(COC(=O)CCS)(COC(=O)CCS)COC(=O)CCS
inactive: [1] | [2] | [4]

CCN(CCCCOC(=O)c1ccc(OC)c(OC)c1)C(C)Cc1ccc(OC)cc1 (stereo not given)
inactive: [1] | [2] | [6] | [5]

CC1(C)S[C@@H]2[C@H](NC(=O)C(c3ccccc3)S(=O)(=O)O)C(=O)N2[C@H]1C(=O)O (stereo not given in full)
inactive: [1] | [2] | [6] | [5]

NC(=O)C1c2ccccc2CCc2ccccc21
inactive: [1] | [2] | [3]

CCCCCN=C(N)N/N=C/c1c[nH]c2ccc(OC)cc12
active: [8] 5.09 µM | [10] 100 µM | [11] 5.27 µM | [12] 143 µM | [13] 7.76 µM | [14] 7.83 µM
inactive: [1] | [2] | [6] | [5] | [7] | [9]

O=C(O)C(=O)Cc1ccccc1
inactive: [1] | [2] | [3] | [5]

C[C@H]1C[C@H]2[C@@H]3CCC4=CC(=O)C=C[C@]4(C)[C@@]3(Cl)[C@@H](O)C[C@]2(C)[C@@]1(O)C(=O)CO
inactive: [1] | [2] | [6] | [4] | [5] | [15] | [16] | [17] | [18] | [19]

O=C1OCCO1
inactive: [1] | [2] | [3] | [4]

NCc1ccccc1Sc1ccccc1CO
inactive: [1] | [2] | [6] | [5]

CC1CCc2nccnc21 (stereo not given)
inactive: [1] | [2] | [4]
